Experimental data from PubChem BioAssay AID1159580 (chemical genetic matrix, 2015).
Among all 5,500 compounds or so, about 2,000 (36%) were called active. Another 18% or so got no clear call; they are omitted. No stated cut-off is given here; in the data, active means normalized growth mostly below about 0.91 (no sharp cut-off); inconclusive means no clear call, values can overlap the other calls; inactive means mostly above about 0.92. Some of the results follow.

Assay: chemical genetic growth profiling, strain panel (AID 1159580);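 further: tested at 20 µM; growth read once vehicle control cultures reached saturation at 30 °C; 1 = growth at the plate median or of vehicle wells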
Conditions: growth OD

Measured: normalized growth

OC1C(O)C(O)C(O)C(O)C1O (stereo not given)
inactive: S. cerevisiae deletion strains, locus YJR075W, strain HOC1, stronger effect = lower value 1 | S. cerevisiae deletion strains, locus YKL009W, strain mrt4, stronger effect = lower value 0.953 | S. cerevisiae deletion strains, locus YKL068W, stronger effect = lower value 0.973 | S. cerevisiae deletion strains, locus YKL085W, strain MDH1 (second series), stronger effect = lower value 0.97 | S. cerevisiae deletion strains, locus YKL085W, strain MDH1, stronger effect = lower value 0.97 | S. cerevisiae deletion strains, locus YKL160W, strain elf1, stronger effect = lower value 1 | S. cerevisiae deletion strains, locus YKL190W, strain CNB1, stronger effect = lower value 0.99 | S. cerevisiae deletion strains, locus YKR001C, strain vps1, stronger effect = lower value 0.982 | S. cerevisiae deletion strains, locus YKR026C, strain gcn3, stronger effect = lower value 0.997 | S. cerevisiae deletion strains, locus YKR091W, strain srl3, stronger effect = lower value 0.999 | S. cerevisiae deletion strains, locus YLL001W, strain dnm1, stronger effect = lower value 0.997 | S. cerevisiae deletion strains, locus YLL026W, stronger effect = lower value 1 | S. cerevisiae deletion strains, locus YLL041C, strain sdh2, stronger effect = lower value 0.996 | S. cerevisiae deletion strains, locus YLR027C, strain aat2, stronger effect = lower value 1 | S. cerevisiae deletion strains, locus YLR039C, strain RIC1, stronger effect = lower value 0.966 | S. cerevisiae deletion strains, locus YLR058C, strain SHM2, stronger effect = lower value 0.982 | S. cerevisiae deletion strains, locus YLR102C, strain apc9, stronger effect = lower value 0.994 | S. cerevisiae deletion strains, locus YLR113W, strain HOG1, stronger effect = lower value 0.964 | S. cerevisiae deletion strains, locus YLR221C, strain rsa3, stronger effect = lower value 1 | S. cerevisiae deletion strains, locus YLR258W, strain gsy2, stronger effect = lower value 0.998 | S. cerevisiae deletion strains, locus YLR262C, strain YPT6 (second series), stronger effect = lower value 1 | S. cerevisiae deletion strains, locus YLR262C, strain YPT6, stronger effect = lower value 0.962 | S. cerevisiae deletion strains, locus YLR268W, strain sec22, stronger effect = lower value 0.996 | S. cerevisiae deletion strains, locus YLR320W, strain mms22, stronger effect = lower value 0.998 | S. cerevisiae deletion strains, locus YLR330W, strain CHS5, stronger effect = lower value 0.995 | S. cerevisiae deletion strains, locus YLR342W, strain FKS1 (second series), stronger effect = lower value 1.04 | S. cerevisiae deletion strains, locus YLR342W, strain FKS1, stronger effect = lower value 0.995 | S. cerevisiae deletion strains, locus YLR357W, strain rsc2, stronger effect = lower value 0.988 | S. cerevisiae deletion strains, locus YLR370C, strain arc18, stronger effect = lower value 1 | S. cerevisiae deletion strains, locus YLR371W, strain rom2, stronger effect = lower value 0.976 | S. cerevisiae deletion strains, locus YLR384C, strain iki3, stronger effect = lower value 0.998 | S. cerevisiae deletion strains, locus YLR418C, strain cdc73, stronger effect = lower value 0.979 | S. cerevisiae deletion strains, locus YML016C, strain PPZ1, stronger effect = lower value 0.996 | S. cerevisiae deletion strains, locus YML032C, strain rad52, stronger effect = lower value 0.981 | S. cerevisiae deletion strains, locus YML120C, strain ndi1, stronger effect = lower value 1.01 | S. cerevisiae deletion strains, locus YML124C, strain tub3, stronger effect = lower value 0.985 | S. cerevisiae deletion strains, locus YMR058W, strain fet3, stronger effect = lower value 1 | S. cerevisiae deletion strains, locus YMR078C, strain ctf18, stronger effect = lower value 0.982 | S. cerevisiae deletion strains, locus YMR125W, strain sto1, stronger effect = lower value 0.991 | S. cerevisiae deletion strains, locus YMR129W, stronger effect = lower value 0.997 | S. cerevisiae deletion strains, locus YMR205C, strain PFK2, stronger effect = lower value 0.996 | S. cerevisiae deletion strains, locus YMR223W, strain ubp8, stronger effect = lower value 1.02 | S. cerevisiae deletion strains, locus YMR231W, strain pep5, stronger effect = lower value 1 | S. cerevisiae deletion strains, locus YMR263W, strain SAP30, stronger effect = lower value 0.99 | S. cerevisiae deletion strains, locus YMR307W, strain GAS1, stronger effect = lower value 1.03 | S. cerevisiae deletion strains, locus YNL067W, strain RPL9B, stronger effect = lower value 0.965 | S. cerevisiae deletion strains, locus YNL071W, strain lat1, stronger effect = lower value 1 | S. cerevisiae deletion strains, locus YNL153C, strain GIM3, stronger effect = lower value 0.972 | S. cerevisiae deletion strains, locus YNL183C, strain NPR1, stronger effect = lower value 0.984 | S. cerevisiae deletion strains, locus YNL209W, strain ssb2, stronger effect = lower value 0.997 | S. cerevisiae deletion strains, locus YNL233W, strain BNI4, stronger effect = lower value 0.996 | S. cerevisiae deletion strains, locus YNL248C, strain rpa49, stronger effect = lower value 0.99 | S. cerevisiae deletion strains, locus YNL250W, strain rad50, stronger effect = lower value 0.979 | S. cerevisiae deletion strains, locus YNL271C, strain bni1, stronger effect = lower value 0.984 | S. cerevisiae deletion strains, locus YNL298W, strain CLA4, stronger effect = lower value 0.991 | S. cerevisiae deletion strains, locus YNL307C, strain MCK1, stronger effect = lower value 0.984 | S. cerevisiae deletion strains, locus YNL322C, strain KRE1 (second series), stronger effect = lower value 1 | S. cerevisiae deletion strains, locus YNL322C, strain KRE1, stronger effect = lower value 0.993 | S. cerevisiae deletion strains, locus YNR049C, strain mso1, stronger effect = lower value 1 | S. cerevisiae deletion strains, locus YNR052C, strain pop2, stronger effect = lower value 0.989 | S. cerevisiae deletion strains, locus YOL006C, strain TOP1, stronger effect = lower value 0.938 | S. cerevisiae deletion strains, locus YOL012C, strain htz1 1.04 | S. cerevisiae deletion strains, locus YOL147C, strain pex11, stronger effect = lower value 0.994 | S. cerevisiae deletion strains, locus YOR001W, strain rrp6, stronger effect = lower value 1.01 | S. cerevisiae deletion strains, locus YOR061W, strain CKA2, stronger effect = lower value 0.974 | S. cerevisiae deletion strains, locus YOR069W, strain VPS5, stronger effect = lower value 0.997 | S. cerevisiae deletion strains, locus YOR070C, strain gyp1, stronger effect = lower value 1 | S. cerevisiae deletion strains, locus YOR080W, strain dia2, stronger effect = lower value 0.993 | S. cerevisiae deletion strains, locus YOR083W, strain WHI5, stronger effect = lower value 1 | S. cerevisiae deletion strains, locus YOR106W, strain vam3, stronger effect = lower value 1 | S. cerevisiae deletion strains, locus YOR136W, strain idh2, stronger effect = lower value 0.984 | S. cerevisiae deletion strains, locus YOR144C, strain elg1, stronger effect = lower value 0.987 | S. cerevisiae deletion strains, locus YOR184W, strain ser1, stronger effect = lower value 0.996 | S. cerevisiae deletion strains, locus YOR231W, strain MKK1, stronger effect = lower value 0.995 | S. cerevisiae deletion strains, locus YOR265W, strain rbl2, stronger effect = lower value 1 | S. cerevisiae deletion strains, locus YOR270C, strain vph1, stronger effect = lower value 1 | S. cerevisiae deletion strains, locus YOR290C, strain snf2, stronger effect = lower value 0.996 | S. cerevisiae deletion strains, locus YOR316C, strain cot1, stronger effect = lower value 0.979 | S. cerevisiae deletion strains, locus YPL051W, strain arl3, stronger effect = lower value 1.01 | S. cerevisiae deletion strains, locus YPL055C, strain LGE1, stronger effect = lower value 0.966 | S. cerevisiae deletion strains, locus YPL078C, strain atp4, stronger effect = lower value 1 | S. cerevisiae deletion strains, locus YPL106C, strain sse1, stronger effect = lower value 1 | S. cerevisiae deletion strains, locus YPL240C, strain hsp82, stronger effect = lower value 0.995 | S. cerevisiae deletion strains, locus YPL256C, strain CLN2, stronger effect = lower value 0.961 | S. cerevisiae deletion strains, locus YPR119W, strain clb2, stronger effect = lower value 0.993 | S. cerevisiae deletion strains, locus YPR141C, strain kar3, stronger effect = lower value 0.929 | S. cerevisiae deletion strains, locus YPR163C, strain tif3, stronger effect = lower value 0.991 | S. cerevisiae deletion strains, locus YPR167C, strain met16, stronger effect = lower value 0.985 | S. cerevisiae deletion strains, strain wtn01, stronger effect = lower value 0.993 | S. cerevisiae strains, strain wild type, stronger effect = lower value 0.994
